# The campaign covered roughly 360,000 compounds. About 8,200 (2.3%) were called active. The entries come from a sample that favours actives as a whole. Unmarked numbers belong to inactive results. Cut-off read from the data, not from the text of the source: active = inhibition above about 27%; inactive = the rest.
# Molecular target: Fructose-bisphosphate aldolase (Mycobacterium tuberculosis (strain ATCC 25618 / H37Rv)) (UniProt P9WQA3)
# Assay: Mtb FBA enzyme inhibitors, primary screen, biochemical, fluorescence, strain H37Rv (AID 588726);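 note: 0% = vehicle and 100% = reference inhibitor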
# Settings: purified M. tuberculosis FBA, fluorescence read-out, at 1 µM, active compounds read high
# Sequence of Fructose-bisphosphate aldolase (Mycobacterium tuberculosis (strain ATCC 25618 / H37Rv)) (P9WQA3 whole entry, looked up): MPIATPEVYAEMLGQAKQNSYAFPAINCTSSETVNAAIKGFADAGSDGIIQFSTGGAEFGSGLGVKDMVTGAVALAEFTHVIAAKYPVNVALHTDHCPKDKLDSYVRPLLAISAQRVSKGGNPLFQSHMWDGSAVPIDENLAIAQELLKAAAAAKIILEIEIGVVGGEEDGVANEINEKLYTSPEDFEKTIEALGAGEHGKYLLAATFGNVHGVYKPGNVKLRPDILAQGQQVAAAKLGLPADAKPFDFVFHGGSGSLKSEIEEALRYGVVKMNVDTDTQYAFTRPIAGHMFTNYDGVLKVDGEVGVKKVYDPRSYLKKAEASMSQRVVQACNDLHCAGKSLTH
row,Compound,inhibition
1,Fc1ccc(CSc2nnc(-c3cc4c(s3)-c3ccccc3CC4)o2)cc1,154% (active)
2,N#Cc1ccc(OCc2nnc(-c3ccc([N+](=O)[O-])cc3)o2)cc1,0.59%
3,COc1ccc(CNC(=O)c2cc(=O)c3c(C)cc(C)cc3o2)cc1,-0.13%
4,COc1ccc(NC(=O)N2CCC3(CC2)OCCO3)c(OC)c1,-0.76%
5,CCN(CC)CCC(c1ccc2c(c1)OCO2)c1c(OC)cc(OC)c2c(-c3ccccc3)cc(=O)oc12 (centres undefined),4.6%
6,Cc1ccc2cc(C#N)c(NCCNC(=S)NCCCN3CCOCC3)nc2c1,11.2%
7,COCC1CCN(C(=O)c2ccc3oc(Cc4ccccc4)nc3c2)C1 (centres undefined),2.73%
8,COc1ccccc1NC(=O)C(CC(=O)O)Cc1cc(C)cc(C)c1 (centres undefined),-0.4%
9,O=C(CN1C(=O)c2cccc3cccc1c23)Nc1ccccc1,1.33%
10,Cc1cc(C(=O)NNC(=O)c2cccc(S(=O)(=O)N3CCOCC3)c2)c2ccccc2n1,-2.38%
11,CCN1CCCC1Cn1cnc2c([nH]c3cc(OC)ccc32)c1=O (centres undefined),1.27%
12,CC1CN(c2cc(=O)n(Cc3ccc(F)cc3)c(=O)[nH]2)CC(C)O1 (centres undefined),-1.34%
13,CCCCCn1c(=O)c(C(=O)OCC)c(Cl)c2ccccc21,1.96%
14,Cc1ccn2c(c1)nc(=O)c1cc(S(=O)(=O)N3CCC(C)CC3)ccc12,29.3% (active)
15,C#Cc1ccc(NC(=O)C2(C)CCN2C(=O)Cc2ccc(-c3ccccc3)cc2)cc1 (centres undefined),-1.12%
16,Cc1nc2ccccc2cc1O,116% (active)
17,O=C(COc1ccc(Cl)cc1)NCc1nnc(SCC(=O)NCC2CCCO2)o1 (centres undefined),5.04%
18,Cc1cc(NC(=O)C(C)SCC(=O)Nc2cccc(S(=O)(=O)N3CCCCCC3)c2)no1 (centres undefined),2.17%
19,Cc1ccc(NC(=O)CCCNC(=O)c2ccc(Cl)cc2)cc1S(=O)(=O)N1CCOCC1,1.07%
20,CCOC(=O)N1CCN(C(=O)COc2ccc3oc4c(c3c2)CCCC4)CC1,0.5%
21,CC(C)(C)c1ccc(/C=C/C(=O)NCCCn2ccnc2)cc1,1.36%
22,CCC(C)N(C(=O)COC(=O)C1C(C(=O)OC)=C(C)NC(C)=C1C(=O)OC)C1CCS(=O)(=O)C1 (centres undefined),74.9% (active)

row,Compound,inhibition
1,CCOC(=O)c1[nH]c2ccc(OC)cc2c1NC(=O)CCN1CCN(Cc2ccccc2)CC1,49.8% (active)
2,CN(C)c1ccc(-c2nnc(-c3cccnc3)o2)cc1,14.1%
3,Cc1ccc(S(=O)(=O)Nc2nc(N)n(-c3ccccc3)n2)cc1,-1.75%
4,Cc1ccc(NC(=O)COC(=O)CN2CCSC2=O)cc1F,-1.26%
5,COc1ccc2[nH]c3c(C)c4cc[n+](C)cc4c(C)c3c2c1,-3.24%
6,CCOc1ccc(C(CC(=O)O)NC(=O)C23CC4CC(CC(C4)C2)C3)cc1OC (centres undefined),-2.94%
7,CN(CCOc1ccccc1)Cc1nc2cc(Cl)ccc2c(=O)[nH]1,7.42%
8,CC(=O)c1sc2nc(SCC(=O)N3CCCCC3)[nH]c(=O)c2c1C,30.5% (active)
9,COc1ccc(-c2ccc(CCC(=O)O)n2-c2ccc(O)cc2)cc1,-1.15%
10,NC(=O)Cc1ccc2sc(-c3ccccc3)nc2c1,5.06%
11,Cc1ccsc1C1C(C#N)=C(N)OC2=C1C(=O)CC(C)(C)C2 (centres undefined),5.8%
12,CCc1nc2ccc(C(=O)N3CCN(c4cccc(Cl)c4)CC3)cc2nc1CC,-5.44%
13,Fc1ccc(-c2nnc(CSc3nnc(-c4ccc5c(c4)OCO5)o3)o2)cc1,-2.07%
14,COc1ccc(-c2ccc3c(c2)[C@@H]2C[C@H](N(C)S(=O)(=O)c4ccccc4)[C@H]([C@H](C)O)C(=O)N2CC3)cc1,4.15%
15,N#Cc1c(N2CCCCC2)nc(N)c2c(N)nc(SCC(=O)O)cc12,29.2% (active)
16,COc1ccc(-c2cc3nc(NCCOc4ccccc4)ccn3n2)cc1,9.7%
17,CCCCC1N2CC3([N+](=O)[O-])CN1CC([N+](=O)[O-])(C2)C3(C)C (centres undefined),2.82%
18,COC(=O)CSc1nc(C)c2ccc(OC)cc2n1,30.8% (active)
19,O=C(CN1CCN(S(=O)(=O)c2ccc(F)cc2)CC1)NC1CC1,0.31%
20,CCOC(=O)C1CCN(C(=O)/C=C/c2cc(OC)c(OC)c(OC)c2)CC1,6.09%
21,c1ccc2cc(CCCc3cc4ccccc4cn3)ncc2c1,5.36%
22,NS(=O)(=O)c1cc(C(=O)OCC(=O)NNC(=O)c2ccccc2)ccc1Cl,-1.72%

row,Compound,inhibition
1,N#Cc1c(N)n(CCOC(=O)c2ccc(Cl)cc2)c2nc3ccccc3nc12,69.1% (active)
2,CCOc1ccc(N(CC(=O)Nc2ccccc2F)S(=O)(=O)c2c(C)[nH]c(=O)[nH]c2=O)cc1,0.28%
3,Cc1ccc(S(=O)(=O)N2CCN(C(=O)COC(=O)c3c(C)cc(C)cc3C)CC2)c(C)c1,-1.2%
4,O=C1CN(C(=O)COC(=O)C2CC(=O)N(Cc3ccco3)C2)c2ccccc2N1 (centres undefined),1.16%
5,CCOC(=O)c1cccc(NC(=O)CN2C(=O)C3CC=CCC3C2=O)c1 (centres undefined),-2.2%
6,Cc1coc(C)c1C(=O)CC1(O)C(=O)N(C)c2ccc(Cl)cc21 (centres undefined),-1.99%
7,O=C(COc1ccc([N+](=O)[O-])cc1Cl)Nc1ccc2[nH]c(=O)[nH]c2c1,-1.08%
8,O=C(O)c1cccc(S(=O)(=O)N2CC=C(c3ccccc3)CC2)c1,0.87%
9,Cc1nnc(SCC(=O)Nc2ccc(S(=O)(=O)Nc3ccc(Cl)nn3)cc2)s1,-1.39%
10,COc1ccc(NC(=O)C2(C)Cc3c(-c4cccc(NC(C)=O)c4)ccnc3O2)cc1 (centres undefined),5.4%
11,COC(=O)c1cnn2c(C(F)(F)F)cc(-c3ccco3)nc12,14%
12,CN(CCC#N)c1ncnc2scc(-c3ccccc3)c12,4.16%
13,CC(=O)c1cccc(NC(=O)COc2ccc(S(=O)(=O)N3CCOCC3)cc2)c1,-1.21%
14,Cc1oc(C(N)=O)cc1COc1ccc(C(N)=O)cc1,3.54%
15,O=C(Nc1cccc2ccccc12)N1CCC2(CC1)OCCO2,44.6% (active)
16,O=C(COc1ccc2c(c1)CCC2)N1CCN(c2ccc(F)cc2)CC1,-1.29%
17,O=C(CCN1C(=O)[C@@H]2Cc3ccccc3CN2C1=O)NCCc1ccccc1,-6.76%
18,O=C(COc1ccccc1Cl)N1CCCCCCC1,3.37%
19,Cc1nc2nc(C)c(NS(=O)(=O)c3ccc(C(C)(C)C)cc3)c(=O)n2[nH]1,1.79%
20,Cc1oc(-c2ccccc2F)nc1CS(=O)CC(=O)NCCN1CCCCC1C (centres undefined),-1.66%
